Records with an inconclusive call do not appear. The source made the active and inactive calls. Unless noted, calls come from the whole dose curve; as a rule, active = well fitted curve in the direction sought with a large enough effect in the repeat runs; inconclusive = weak or mixed curves; inactive = no such curve, though single readings can be large; an effect the other way counts as inactive or inconclusive.
Tests used:
[1] = qHTS assay for small molecule agonists of the p53 signaling pathway - cell viability (AID 651633; calls by dose curve;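 note: p53RE-bla HCT reporter cells with a stable beta-lactamase p53 reporter; series mostly up to about 83 µM; nearly all actives have a fitted effect of over 30% in size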)
Method in brief: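 p53RE-bla cells, seeded at 4,000 per well and rested 5 h at 37 C/5% CO2, received compounds in DMSO for 16 h at 37 C. CellTiter-Glo was then added, and luminescence was read after 30 min at room temperature to gauge cytotoxicity.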

[2] = qHTS assay for small molecules that induce genotoxicity in human embryonic kidney cells expressing luciferase-tagged ATAD5 - cell viability (AID 651634; calls by dose curve; note: nearly all actives have a fitted effect of over 25% in size)
Method in brief: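 Quantitative high-throughput format. HEK293T cells expressing ATAD5 fused to luciferase were plated at 2,000 cells/well and treated 15.5 hr with compound versus DMSO. Viability was determined by fluorescent live-cell protease substrate, 30 min at 37C.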

[3] = qHTS assay to test for compound auto fluorescence at 460 nm (blue) in HEK293 cells (AID 720678)
Method in brief: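 Triamterene serves as the blue fluorophore standard. Compound signal at 405/460 nm is read in HEK293 wells (2,000 cells, 10% dialyzed FBS) after overnight treatment at 37C.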

[4] = qHTS assay to test for compound auto fluorescence at 590 nm (red) in HEK293 cells (AID 720679)
Method in brief: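 We plated HEK293 cells in 10% dialyzed FBS medium, let them adhere for 4-5 hr, then added 23 nL compound. Overnight at 37C and 5% CO2 preceded fluorescence measurement at 540/590nm.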

[5] = qHTS assay to test for compound auto fluorescence at 460 nm (blue) in HEK293 cell free culture (AID 720681)
Method in brief: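 Test compounds were pinned into cell-free culture medium (DMEM with 10% FBS) and fluorescence was read directly at Ex/Em 405/460 nm. Signals were expressed as fluorescence equivalents of triamterene, with DMSO vehicle as control.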

[6] = qHTS assay to test for compound auto fluorescence at 590 nm (red) in HEK293 cell free culture (AID 720683)
Method in brief: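 Tox21 10K library compounds were pinned into cell-free DMEM with 10% FBS and fluorescence was read at excitation 540 nm. Activity is expressed as Rose Bengal sodium equivalency.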

[7] = qHTS assay to test for compound auto fluorescence at 460 nm (blue) in HepG2 cell free culture (AID 720685)
Method in brief: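 Cell-free plates of MEM plus 10% FBS received 23 nL compound or DMSO vehicle; blue-channel (405/460 nm) intensity scored against triamterene as reference fluorophore.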

[8] = qHTS assay to test for compound auto fluorescence at 535 nm (green) in HepG2 cell free culture (AID 720686)
[9] = qHTS assay to identify small molecule antagonists of the glucocorticoid receptor (GR) signaling pathway - cell viability counter screen (AID 720693); note: nearly all actives have a fitted effect of over 55% in size
[10] = qHTS assay to identify small molecule antagonists of the androgen receptor (AR) signaling pathway - cell viability counter screen (AID 743033; note: nearly all actives have a fitted effect of over 45% in size)
[11] = qHTS assay to identify small molecule antagonists of the androgen receptor (AR) signaling pathway using the MDA cell line - cell viability counter screen (AID 743041; note: nearly all actives have a fitted effect of over 45% in size)
Method in brief: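 In this qHTS counter assay, fluorescence intensity after CellTiter-Fluor addition indicated viability of MDA-kb2 AR-luc cells given compounds and R1881 for 16 h at 37C.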

[12] = test system: thyroid hormone receptor (rat, GH3 cells); assay: qHTS assay to identify small molecule agonists of the thyroid receptor (TR) signaling pathway (AID 743066; calls by dose curve)
[13] = qHTS assay to identify small molecule antagonists of the estrogen receptor alpha (ER-alpha) signaling pathway - cell viability counter screen (AID 743074; calls by dose curve;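 note: HEK293 cells carrying ER-alpha-UAS-bla reporter stimulated with 17beta-estradiol; nearly all actives have a fitted effect of over 45% in size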)
[14] = qHTS assay to identify small molecule antagonists of the estrogen receptor alpha (ER-alpha) signaling pathway using the BG1 cell line - cell viability counter screen (AID 743081);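 note: compound given together with 17beta-estradiol as the ER stimulus; series mostly up to about 70 µM; nearly all actives have a fitted effect of over 45% in size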
Aromatase (Homo sapiens) = Aromatase (Homo sapiens) (UniProt P11511); assay: qHTS assay to identify aromatase inhibitors (AID 743083); note: series mostly up to about 70 µM; nearly all actives have a fitted effect of over 55% in size
Aromatase (Homo sapiens), sequence (P11511 whole entry, looked up): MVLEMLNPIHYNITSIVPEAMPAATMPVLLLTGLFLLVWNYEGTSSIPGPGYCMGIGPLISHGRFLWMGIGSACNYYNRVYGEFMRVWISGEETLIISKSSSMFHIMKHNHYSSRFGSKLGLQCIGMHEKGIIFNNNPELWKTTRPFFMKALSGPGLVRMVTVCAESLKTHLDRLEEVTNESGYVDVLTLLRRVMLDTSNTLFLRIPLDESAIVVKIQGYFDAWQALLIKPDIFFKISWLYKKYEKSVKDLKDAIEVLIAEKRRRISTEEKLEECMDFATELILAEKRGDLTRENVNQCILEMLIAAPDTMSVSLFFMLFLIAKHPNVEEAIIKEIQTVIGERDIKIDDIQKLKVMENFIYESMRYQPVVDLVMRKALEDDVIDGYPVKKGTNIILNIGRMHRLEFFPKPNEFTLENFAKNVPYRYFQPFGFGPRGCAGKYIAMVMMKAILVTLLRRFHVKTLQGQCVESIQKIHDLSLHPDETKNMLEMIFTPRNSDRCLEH

[15] = qHTS assay to identify aromatase inhibitors - cell viability counter screen (AID 743084);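 note: cells stimulated with testosterone during compound exposure; nearly all actives have a fitted effect of over 55% in size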
[16] = qHTS assay to identify small molecule that activate the aryl hydrocarbon receptor (AhR) signaling pathway - cell viability counter screen (AID 743086)
Method in brief: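 HepG2-AhR-luc (HG2L7.5c1) cells, 4000/well, were preincubated 5 h at 37C, exposed to compound in qHTS format for 24 hr at 37C, then given CellTiter-Fluor for 30 min; viability was read as fluorescence in the reporter wells.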

[17] = qHTS assay to identify small molecule phospholipidosis (PLD) inducers (AID 1259344; active = well fitted curve in the direction sought with a large enough effect; an effect the other way counts as inactive or inconclusive)
Method in brief: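 After 4 h attachment on collagen I, HepG2 cells were dosed with compound alongside LipidTOX Red, kept 24 h at 37 C, fixed, and imaged for lamellar phospholipid pits.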

[18] = target: Nuclear receptor subfamily 1 group I member 2 (Rattus norvegicus) (UniProt Q9R1A7); assay: Rat pregnane X receptor (rPXR) activation by small molecules, qHTS assay (AID 1346983); settings: rPXR luciferase reporter cells, One-Glo luminescence, 24 h; max activation: hits give high values; note: nearly all actives have a fitted effect of over 20% in size
Nuclear receptor subfamily 1 group I member 2 (Rattus norvegicus), sequence (Q9R1A7 whole entry, looked up): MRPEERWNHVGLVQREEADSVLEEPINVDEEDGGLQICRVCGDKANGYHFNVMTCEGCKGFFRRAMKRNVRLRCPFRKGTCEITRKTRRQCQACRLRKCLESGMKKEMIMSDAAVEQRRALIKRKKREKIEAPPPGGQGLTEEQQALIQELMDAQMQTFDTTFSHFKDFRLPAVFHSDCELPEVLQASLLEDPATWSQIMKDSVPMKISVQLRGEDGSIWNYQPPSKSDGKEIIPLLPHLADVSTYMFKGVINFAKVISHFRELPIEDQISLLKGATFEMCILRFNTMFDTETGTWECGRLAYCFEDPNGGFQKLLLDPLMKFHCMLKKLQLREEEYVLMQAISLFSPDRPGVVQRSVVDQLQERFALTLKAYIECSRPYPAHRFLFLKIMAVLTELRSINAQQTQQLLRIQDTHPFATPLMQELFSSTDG
Method in brief: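 Cell-based rPXR luciferase reporter assay, 2,000 cells per well, rested 5hr at 37 C before compound addition in DMSO, then 24 hr at 37 C. One-Glo reagent was added and luminescence read after 30 min at room temperature.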

[19] = qHTS assay to identify small molecule antagonists of the thyroid receptor (TR) signaling pathway (AID 743065); note: series mostly up to about 70 µM; nearly all actives have a fitted effect of over 55% in size
Method in brief: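 GH3.TRE-Luc rat pituitary cells carrying two TR response elements driving luciferase were plated for 4 h, given compound plus 1 nM T3 (final), and incubated 23.5 h at 37 C. ONE-Glo luminescence measured reporter inhibition; CellTiter-Fluor fluorescence tracked cytotoxicity.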
% is set by controls: 0 for no effect and ±100 for the full control effect.

C[C@]12CC[C@H](OS(=O)(=O)O)CC1=CC[C@@H]1[C@@H]2CC[C@]2(C)C(=O)CC[C@@H]12
inactive: Potency [1] | Potency [2] | Potency [3] | outcome [4] | Potency [5] | outcome [6] | Potency [7] | Potency [8] | Potency [9] | Potency [10] | Potency [11] | Potency [12] | Potency [13] | Potency [14] | Potency (Aromatase (Homo sapiens)) | Potency [15] | Potency [16] | Potency [17] | max activation [18] -3.4%

CC(Cc1ccccc1)NC=O (configuration not stated)
inactive: Potency [1] | Potency [2] | Potency [3] | outcome [4] | Potency [5] | outcome [6] | Potency [7] | Potency [8] | Potency [9] | Potency [10] | Potency [11] | Potency [19] | Potency [12] | Potency [13] | Potency [14] | Potency (Aromatase (Homo sapiens)) | Potency [15] | Potency [16] | Potency [17] | max activation [18] 0.0916%

CCC1(CC)C(=O)NC(=O)N(C)C1=O
inactive: Potency [1] | Potency [2] | Potency [3] | outcome [4] | Potency [5] | outcome [6] | Potency [7] | Potency [8] | Potency [9] | Potency [10] | Potency [19] | Potency [12] | Potency [13] | Potency [14] | Potency (Aromatase (Homo sapiens)) | Potency [15] | Potency [16] | Potency [17] | max activation [18] -3.02%

O=C1CN(O)C(c2ccccc2)=c2cc(Cl)ccc2=N1
inactive: Potency [1] | Potency [2] | Potency [3] | outcome [4] | Potency [5] | outcome [6] | Potency [7] | Potency [8] | Potency [9] | Potency [10] | Potency [11] | Potency [19] | Potency [12] | Potency [13] | Potency [14] | Potency (Aromatase (Homo sapiens)) | Potency [15] | Potency [16] | Potency [17] | max activation [18] -6.23%

O=c1[nH]cc(N(CCCl)CCCl)c(=O)[nH]1
inactive: Potency [1] | Potency [2] | Potency [3] | outcome [4] | Potency [5] | outcome [6] | Potency [7] | Potency [8] | Potency [9] | Potency [10] | Potency [11] | Potency [19] | Potency [12] | Potency [14] | Potency (Aromatase (Homo sapiens)) | Potency [15] | Potency [16] | Potency [17] | max activation [18] -3.28%

CNC(=O)OCC[N+](C)(C)C
inactive: Potency [1] | Potency [2] | Potency [3] | outcome [4] | Potency [5] | outcome [6] | Potency [7] | Potency [8] | Potency [9] | Potency [10] | Potency [11] | Potency [19] | Potency [13] | Potency [14] | Potency (Aromatase (Homo sapiens)) | Potency [15] | Potency [16] | Potency [17] | max activation [18] 0.49%

C=C[C@H]1CN2CC[C@H]1C[C@@H]2[C@@H](O)c1ccnc2ccccc12
inactive: Potency [2] | Potency [3] | outcome [4] | Potency [5] | outcome [6] | Potency [7] | Potency [8] | Potency [9] | Potency [11] | Potency [19] | Potency [12] | Potency [13] | Potency [14] | Potency (Aromatase (Homo sapiens)) | Potency [15] | Potency [16] | Potency [17] | max activation [18] -2.95%

C[C@@H](CO)NC(=O)[C@@H]1C=C2c3cccc4[nH]cc(c34)C[C@H]2N(C)C1
inactive: Potency [1] | Potency [2] | Potency [3] | outcome [4] | Potency [5] | outcome [6] | Potency [7] | Potency [8] | Potency [9] | Potency [10] | Potency [11] | Potency [19] | Potency [12] | Potency [13] | Potency [14] | Potency (Aromatase (Homo sapiens)) | Potency [15] | Potency [17] | max activation [18] -0.825%

S=C(S)N1CCNCC1
inactive: Potency [1] | Potency [2] | Potency [3] | outcome [4] | Potency [5] | outcome [6] | Potency [7] | Potency [8] | Potency [9] | Potency [10] | Potency [11] | Potency [19] | Potency [12] | Potency [13] | Potency [14] | Potency (Aromatase (Homo sapiens)) | Potency [15] | Potency [16] | Potency [17]
